Source: ChEMBL document CHEMBL1157539, “Thousands of chemical starting points for antimalarial lead identification” (Nature, 2010)

Columns and labels:
Assay type in all cases: functional
[1] = test system: Plasmodium falciparum; assay: GSK_TCMDC: Inhibition of Plasmodium falciparum 3D7 in whole red blood cells, using parasite LDH activity as an index of growth. Test compounds present at 2uM
[2] = test system: Plasmodium falciparum; assay: GSK_TCMDC: Inhibition of Plasmodium falciparum Dd2 in whole red blood cells, using parasite LDH activity as an index of growth. Test compounds present at 2uM
[3] = test system: HepG2; assay: GSK_TCMDC: Percent inhibition of human HepG2 cell line. Test compounds present at 10uM.

Row | SMILES | Inhibition [1] | Inhibition [2] | Inhibition [3]
1 | O=C(O)C(F)(F)F.c1ccc(CNCc2cccc(-c3csc(-c4nc5ccccc5[nH]4)c3)c2)cc1 | 100% | 54% | 24%
2 | NCCCNc1nc(Nc2cccc(C(N)=O)c2)c2c(=O)[nH]ccc2n1.O=C(O)C(F)(F)F | 99% | 49% | 9%
3 | CN=c1nc(NN=Cc2ccccc2Cl)[nH]c(=Nc2cccc(C(F)(F)F)c2)[nH]1.Cl | 84% | 0% | 12%
4 | CN(C(=O)c1snnc1-c1ccccc1)C1CCN(CCCCCNC(=O)/C=C/c2ccc(Cl)c(Cl)c2)CC1 | 96% | 58% | 44%
5 | CCN(CC)/C(=N/C(=N)Nc1ccc(Br)cc1)NCCCCCCN/C(=N\C(=N)Nc1ccc(Br)cc1)N(CC)CC | 96% | 95% | 0%
6 | CO/C(=C\C=C\c1cc2cc(Cl)c(Cl)cc2[nH]1)C(=O)NCCCN1CCN(c2cccc(CCO)c2)CC1 | 100% | 32% | 61%
7 | O=C(Nc1ccccc1)Nc1cccc(-c2cccc(-c3nc4cc(F)ccc4[nH]3)c2)c1 | 99% | 41% | 38%
8 | N#CCCN1CCN(Cc2cccc(-c3ccc(-c4nc5ccccc5[nH]4)s3)c2)CC1.O=C(O)C(F)(F)F | 96% | 8% | 48%
9 | Cc1cccc2nc(-c3cccc(-c4cccc(NC(=O)C5CC(=O)Nc6ccccc65)c4)c3)[nH]c12 (stereo not drawn) | 85% | 25% | 13%
10 | COc1ccc2nccc([C@@H](O)CN3CCC(NC(=O)c4nc(Cl)c(Cl)c(N)c4Cl)CC3)c2c1.CS(=O)(=O)O | 87% | 17% | 16%
11 | COc1ccc(CCN2CCC(Nc3nc4ccccc4n3CCc3ccc(OC)cc3)CC2)cc1.Cl | 100% | 88% | 34%
12 | O=C(Oc1ccc(Cl)cc1C(=O)Nc1ccc([N+](=O)[O-])cc1Cl)c1ccccc1 | 97% | 19% | 88%
13 | Cn1c(Sc2ncnc3sccc23)nc2ccccc21 | 100% | 100% | 0%
14 | N#Cc1cc([N+](=O)[O-])ccc1-n1nc(-c2cccc(Cl)c2)n(CC2CCCO2)c1=S (stereo not drawn) | 91% | 89% | 0%
15 | Cn1cncc1CCCN(Cc1ccc(-c2ccc(C(F)(F)F)cc2)cc1)C(=O)Cn1c(CCc2cccc(F)c2F)cc(=O)c2cccnc21 | 85% | 59% | 17%
16 | Cc1nc2ccc(NC(=O)c3cc(S(=O)(=O)N(C)C)ccc3Cl)cc2s1 | 91% | 77% | 20%
17 | Br.CCCCCCCn1c2c(c(=N)c3c1CCC3)CCCC2 | 98% | 98% | 46%
18 | O=C(N[C@H]1CCN(Cc2ccc(OCCN3CCNCC3)c3ccccc23)C1)c1ccc(Cl)c(Cl)c1.O=C(O)C(F)(F)F | 100% | 99% | 53%

Row | SMILES | Inhibition [1] | Inhibition [2] | Inhibition [3]
19 | CC(C)=CC1C(C(=O)n2c(=N)[nH]c3ccccc32)C1(C)C (stereo not drawn) | 99% | 3% | 16%
20 | FC(F)(F)c1ccc2[nH]c(-c3cccc(-c4cccc(CNCCN5CCNCC5)c4)c3)nc2c1.O=C(O)C(F)(F)F | 92% | 18% | 29%
21 | Cc1ccc(NC(=O)c2c(C)noc2-c2snnc2C)cc1 | 92% | 71% | 1%
22 | O=C(CCc1c[nH]cn1)Nc1ccc(-c2ccc(-c3nc4cc(F)ccc4[nH]3)cc2)cc1 | 99% | 58% | 26%
23 | O=C(Nc1cncc(NC(=O)c2ccc(Cl)c(Cl)c2)c1)c1ccc(Cl)c(Cl)c1 | 100% | 70% | 12%
24 | COc1ccc(C=NN=c2cc(C)[nH]c3c(C)cccc23)c2ccccc12 | 100% | 98% | 3%
25 | Cc1cccc2nc(-c3cccc(-c4cccc(NC(=O)c5cccnc5)c4)c3)[nH]c12 | 100% | 56% | 28%
26 | COc1cc(CNCCCNc2nc(=O)c3sccc3[nH]2)c2[nH]cc(Cl)c2c1.CS(=O)(=O)O | 96% | 0% | 29%
27 | Cc1cccc2c3c([nH]c12)C1(CCN(CCc2ccccc2)CC1)NC(C(=O)NCc1ccccc1)C3 (stereo not drawn) | 86% | 52% | 10%
28 | Br.CN(C)CCCOc1ccc(-c2csc(NC(=N)NCc3ccccc3)n2)cc1 | 100% | 97% | 57%
29 | Brc1ccc(Nc2nc(NCC3CCCO3)c3ccccc3n2)cc1 (stereo not drawn) | 100% | 99% | 13%
30 | COC(=O)c1cccc(NC(=O)NC2CCN(c3ccnc(Nc4cc(OC)c(OC)c(OC)c4)n3)C2)c1 (stereo not drawn) | 99% | 68% | 7%
31 | Nc1ccnc(N2CCC(CCOc3cc(C(F)(F)F)nc4c(C(F)(F)F)cccc34)CC2)c1 | 98% | 17% | 35%
32 | CCc1c[nH]c2c(N3CCCS3(=O)=O)cc(C(=O)N[C@@H](Cc3ccccc3)[C@H](O)CNC(C)(C)CCCC(C)C)cc12 | 96% | 98% | 13%
33 | Cc1cc(-c2ccc(CNCc3ccc(F)cc3)cc2)ccc1S(=O)(=O)NCCN1CCCC1.O=C(O)C(F)(F)F | 100% | 41% | 95%
34 | CC(=O)Nc1ncc(C(=O)Nc2cccc(-c3cccc(-c4nc5cc(F)ccc5[nH]4)c3)c2)s1 | 100% | 93% | 27%
35 | C[C@@H](C(N)=O)N1CCCCC1c1ccc(OCc2cccc(F)c2)cc1 (stereo partly drawn) | 84% | 96% | 79%
36 | CN(C)C(=O)O[C@@H]1CN[C@H](C#Cc2cc3ncnc(Nc4ccc5c(cnn5Cc5cccc(F)c5)c4)c3s2)C1.Cl | 97% | 68% | 0%
